# In PubChem BioAssay AID651926 (Vanderbilt Specialized Chemistry Center, 2012):
# The source made the active and inactive calls. The rule behind the calls is not given here.
# Target: Histone deacetylase 2 (Homo sapiens) (UniProt Q92769)
# Assay: recombinant HDAC2 deacetylase inhibitors – biochemical, HDAC isoform panel, selectivity assay for E-cadherin restoration project, profiling panel (AID 651926)
# Chain of Histone deacetylase 2 (Homo sapiens) (Q92769 whole entry, looked up, canonical isoform): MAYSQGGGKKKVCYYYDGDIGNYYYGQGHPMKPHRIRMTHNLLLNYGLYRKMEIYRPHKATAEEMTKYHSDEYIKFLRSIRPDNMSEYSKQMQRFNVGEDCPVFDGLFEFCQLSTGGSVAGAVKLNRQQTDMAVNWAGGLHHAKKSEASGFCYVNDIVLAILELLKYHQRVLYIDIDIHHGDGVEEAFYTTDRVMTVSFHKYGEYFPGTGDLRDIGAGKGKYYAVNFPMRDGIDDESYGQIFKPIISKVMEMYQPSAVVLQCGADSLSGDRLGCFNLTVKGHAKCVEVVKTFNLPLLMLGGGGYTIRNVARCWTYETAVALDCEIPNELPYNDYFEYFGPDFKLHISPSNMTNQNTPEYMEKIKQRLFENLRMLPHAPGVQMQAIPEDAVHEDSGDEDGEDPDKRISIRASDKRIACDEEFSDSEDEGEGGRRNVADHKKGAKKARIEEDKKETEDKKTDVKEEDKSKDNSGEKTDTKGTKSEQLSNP
compound,measurement,value
O=C(NCCCNC(=O)c1ccc[nH]c1=O)c1cc(-c2ccccc2)on1,outcome,inactive
